Laboratory results published in PubChem BioAssay (NCATS).
Where “and” joins values, the source holds several entries; their conditions need not be identical. Equal values may be shown once. Records with an inconclusive call do not appear. Calls of active or inactive are those of the source. Unless noted, calls follow the shape of the dose curve; as a rule, active = well fitted curve in the direction sought with a large enough effect; inconclusive = small, poorly fitted or top-dose-only effect, or another doubt; inactive = no such curve, though single readings can be large; an effect the other way counts as inactive or inconclusive.

What was measured:
[1] = qHTS for differential inhibitors of proliferation of Plasmodium falciparum line D10 (AID 1877);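 also: potency is read from the fitted curve at half-maximal effect; parasites grown with compound for 72 h before DNA staining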
[2] = qHTS for differential inhibitors of proliferation of Plasmodium falciparum line Dd2 (AID 1882); details: Potency: Plasmodium falciparum Dd2 proliferation inhibition; also: potency is read from the fitted curve at half-maximal effect; nearly all actives have a fitted effect of over 65% in size
Procedure, shortened: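 Dd2-infected erythrocytes (0.3% parasitemia, 2.5% hematocrit final) incubated with compound 72 h at 37 C, 5% CO2; lysed with saponin/Triton buffer containing SYBR Green I, incubated overnight in the dark, then read by fluorescence (485/535 nm). Normalized to 0.29 uM artemisinin and DMSO.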

[3] = qHTS for differential inhibitors of proliferation of Plasmodium falciparum line W2 (AID 1883); details: Potency: Plasmodium falciparum W2 proliferation inhibition;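 also: potency is read from the fitted curve at half-maximal effect; parasites grown with compound for 72 h before lysis and staining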
[4] = qHTS for differential inhibitors of proliferation of Plasmodium falciparum line HB3 (AID 1886); details: Potency: Plasmodium falciparum HB3 proliferation inhibition;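 also: potency is read from the fitted curve at half-maximal effect; parasites grown with compound for 72 h before SYBR Green readout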
[5] = molecular target: ATP-dependent DNA helicase Q1 (Homo sapiens) (UniProt P46063); experiment: qHTS Validation Assay for Inhibitors of RecQ-Like Dna Helicase 1 (RECQ1) (AID 2353)
Procedure, shortened: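 50 nM RECQ1T1 preincubated 15 min with compound in Tris pH 8.0 buffer with MgCl2, DTT, Tween-20 and 2.5 ug/ml poly(dI-dC); started with 200 nM TAMRA/BHQ-2 forked duplex and 2 mM ATP. Unwinding read as fluorescence (525/598 nm), two reads 2 h apart.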

[6] = Cytometric Cell-Based qHTS for Inhibitors of the mTORC1 Signaling Pathway in MEF (Tsc2-/-, p53-/-) Cells (AID 2660);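 also: Tsc2 and p53 null MEFs carrying empty vector with compound for 24 h; percent of cells above a phospho-rpS6 to PI ratio cutoff in each well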
Procedure, shortened: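 Readout: Alexa-488 phospho-rpS6 (Ser235/236) intensity divided by PI intensity, thresholded against 7.5 nM rapamycin wells and reported as % positive cells. PI cell count served as the viability measure. Compound exposure was 24 hrs at 37 degree Celsius.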

[7] = High Content Imaging Cell-Based qHTS for Inhibitors of the mTORC1 Signaling Pathway in MEF (Tsc2-/-, p53-/-) Cells (AID 2666); details: at 38.3 µM (top of the series);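 also: percent of cells scored positive for phospho-rpS6 Ser235/236 immunostaining by imaging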
Procedure, shortened: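 Cells were plated, dosed with compound after 24 hrs, and incubated another 24 hrs at 37 degree Celsius. Fixed cells were immunostained for phospho-rpS6 Ser235/236 and counterstained, and the normalized signal was scored as % active cells against rapamycin and DMSO controls.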

[8] = High Content Imaging Cell-Based qHTS for Inhibitors of the mTORC1 Signaling Pathway in MEF Cells (AID 2667);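 also: Tsc2-/- p53-/- MEFs stably re-expressing wild-type Tsc2 exposed 24 h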
Procedure, shortened: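 Immunofluorescence for rpS6 phosphorylation in MEFs of Tsc2-/-, p53-/- background rescued with WT Tsc2. Compound exposure lasted 24 hrs. Inhibition was scored against rapamycin-treated control wells.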

[9] = molecular target: Ubiquitin carboxyl-terminal hydrolase 2 (Homo sapiens) (UniProt O75604); experiment: qHTS Validation Assay for Inhibitors of Ubiquitin-specific Protease USP2a Using CHOP2 as the Reporter (AID 463106)
Procedure, shortened: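 10nM USP2 core + cpd, 30min RT; add 25nM Ub-CHOP2/25nM substrate; 60min RT; FI 485/531nm. Buffer Tris pH 8.0, CaCl2, BME, CHAPS. Norm. to NEM = 100% inhibition; time-zero read flags fluorescent artifacts.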

[10] = molecular target: DNA polymerase III PolC-type (Bacillus subtilis (strain 168)) (UniProt P13267); experiment: qHTS Validation Assay for the Inhibitors of DNA Replication in Gram-Positive Bacteria (AID 485295);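 also: reconstituted holoenzyme with PolC plus beta clamp SSB and primase; PicoGreen fluorescence of double-stranded DNA made on primed circular M13 template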
Procedure, shortened: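 Inhibition of DNA synthesis by the reconstituted PolC holoenzyme, monitored through PicoGreen staining of dsDNA formed from ssM13Gori, dNTPs and NTPs, with compound preincubation and room-temperature reaction.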

[11] = molecular target: Tumor susceptibility gene 101 protein (Homo sapiens) (UniProt Q99816); experiment: qHTS Validation Assay for Iinhibitors of HIV-1 Budding by Blocking the Interaction of PTAP/TSG101 (AID 485342; calls by dose curve)
Procedure, shortened: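 Compound wells held the Tsg101 binding domain (10 uM) and a FITC-conjugated PTAP peptide (50 nM) in buffer at pH 7.5 containing 0.15 M NaCl and 0.01% Tween 20; polarization was recorded after 20 min, r.t.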

[12] = molecular target: Beta-2 adrenergic receptor (Homo sapiens) (UniProt P07550); experiment: qHTS validation assay of beta-arrestin-biased ligands of beta2-adrenergic receptor (AID 485366)
Procedure, shortened: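 Tango cells (recombinant beta2-AR with recombinant beta-arrestin; recruitment releases tTA driving luciferase) were treated with compounds titrated up to 46 microM for 18 hr at 37 degrees C. Luminescence gave %Activity, and concentration-response curves were curve-classified.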

[13] = molecular target: ATP-dependent 6-phosphofructokinase (Trypanosoma brucei brucei) (UniProt O15648); experiment: qHTS Validation Assay to Find Inhibitors of T. brucei phosphofructokinase (AID 485368)
Procedure, shortened: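 Compounds (up to 57 uM, titration series) were pinned into substrate buffer, then 1.25 nM PFK added; after 45 min at room temperature, ADP product was quantified by ADP-Glo luminescence and concentration-response curves fitted.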

[14] = molecular target: Thioredoxin reductase 1, cytoplasmic (Rattus norvegicus) (UniProt O89049); experiment: qHTS Assay for Substrates of Mammalian Selenoprotein Thioredoxin Reductase 1 (TrxR1) (AID 488772);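 also: NADPH fluorescence in the first read after selenite addition and not the 8 min delta; a drop in NADPH fluorescence below the no-compound background marks a TrxR1 substrate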
Procedure, shortened: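 Quantitative HTS in Tris-HCl buffer at pH 7.5 with EDTA and Tween-20, using rat TrxR1, 400 uM NADPH and 400 uM selenite (final). A fall in initial NADPH fluorescence relative to background marked substrate behaviour.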

[15] = molecular target: Thioredoxin reductase 1, cytoplasmic (Rattus norvegicus) (UniProt O89049); experiment: qHTS Assay for Inhibitors of Mammalian Selenoprotein Thioredoxin Reductase 1 (TrxR1) (AID 488773); details: Potency: inhibition;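 also: drop in NADPH fluorescence over an 8 min run after selenite addition; nearly all actives have a fitted effect of over 40% in size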
Procedure, shortened: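 Steps: enzyme (90 nM) plus NADPH (400 uM final), 5 min at ~22 deg C; compound added, 15 min; selenite (400 uM final) added; fluorescence followed for 8 min. Concentration-response curves derived from the normalized delta values.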

[16] = molecular target: Flap endonuclease 1 (Homo sapiens) (UniProt P39748); experiment: qHTS Validation Assay for the Inhibitors of Human Flap endonuclease 1 (FEN1) (AID 488816)
Procedure, shortened: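 Readings taken at 0 and 15 min after starting the reaction with 50 nM (final) substrate supplied the signal. Compounds had first sat with 10 nM FEN1 reagent for 15 min at room temperature. Values come from Hill-equation concentration-response fits.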

[17] = molecular target: M-phase phosphoprotein 8 (Homo sapiens) (UniProt Q99549); experiment: qHTS Validation Assay for Inhibitors for MPP8 Chromodomain Interactions with Methylated Histone Tails (AID 488949); also: potency is read from the fitted curve at half-maximal effect; nearly all actives have a fitted effect of over 55% in size
Procedure, shortened: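 Chemiluminescent proximity assay: histidine-tag capture via nickel acceptor beads, biotin peptide via streptavidin donor beads. Protein and peptide each at 50 nM, pH 7.4, with 30 min incubations at room temperature for complex formation, compound exposure and bead binding.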

[18] = molecular target: Transient receptor potential cation channel subfamily V member 1 (Homo sapiens) (UniProt Q8NER1); experiment: HTS Assay for Compounds that Act as Enhancers of the Vanilloid Receptor 1 (AID 488979)
Procedure, shortened: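 Calcium influx kinetics via Fluo-8 (480/520 nm) in TRPV1-expressing cells, 2000/well cultured overnight at 35.5C. Compound-alone read 3 min (agonist phase), followed by EC20 capsaicin challenge for 2 min (enhancer phase).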

[19] = molecular target: Thyrotropin receptor (Homo sapiens) (UniProt P16473); experiment: qHTS Assay for Antagonists of the Thyroid Stimulating Hormone Receptor (AID 488980)
Procedure, shortened: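 Inhibition of TSH-stimulated cAMP accumulation was quantified by homogeneous time-resolved FRET in TSHR-transfected HEK293 cells. Agonist: TSH, 4 nM final (EC80).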

[20] = molecular target: D(1A) dopamine receptor (Homo sapiens) (UniProt P21728); experiment: HTS Assay for Allosteric Agonists of the Human D1 Dopamine Receptor: Primary Screen for Agonists (AID 488981)
Procedure, shortened: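 Calcium flux in an inducible, force-coupled HEK293 Trex D1 line (overnight at 30 C): agonist mode is the 180 s kinetic read after compound; potentiator mode is the following 180 s read after dopamine at EC20.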

Measured: Potency

Thioredoxin reductase 1, cytoplasmic (Rattus norvegicus), sequence (O89049 whole entry, looked up): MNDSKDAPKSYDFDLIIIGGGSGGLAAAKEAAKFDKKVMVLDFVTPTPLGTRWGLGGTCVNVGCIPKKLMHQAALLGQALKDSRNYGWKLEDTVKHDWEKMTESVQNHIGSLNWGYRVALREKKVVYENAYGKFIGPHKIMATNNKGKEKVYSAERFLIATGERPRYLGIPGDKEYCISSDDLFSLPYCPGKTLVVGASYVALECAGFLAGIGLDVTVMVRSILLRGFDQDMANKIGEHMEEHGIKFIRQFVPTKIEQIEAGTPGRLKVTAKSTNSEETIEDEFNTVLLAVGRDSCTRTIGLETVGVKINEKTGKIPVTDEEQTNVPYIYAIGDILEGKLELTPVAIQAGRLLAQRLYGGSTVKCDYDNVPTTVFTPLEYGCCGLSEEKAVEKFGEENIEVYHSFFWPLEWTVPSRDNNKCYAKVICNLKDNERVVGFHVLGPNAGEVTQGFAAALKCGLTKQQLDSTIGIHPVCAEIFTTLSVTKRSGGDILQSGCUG
M-phase phosphoprotein 8 (Homo sapiens), sequence (Q99549 whole entry, looked up): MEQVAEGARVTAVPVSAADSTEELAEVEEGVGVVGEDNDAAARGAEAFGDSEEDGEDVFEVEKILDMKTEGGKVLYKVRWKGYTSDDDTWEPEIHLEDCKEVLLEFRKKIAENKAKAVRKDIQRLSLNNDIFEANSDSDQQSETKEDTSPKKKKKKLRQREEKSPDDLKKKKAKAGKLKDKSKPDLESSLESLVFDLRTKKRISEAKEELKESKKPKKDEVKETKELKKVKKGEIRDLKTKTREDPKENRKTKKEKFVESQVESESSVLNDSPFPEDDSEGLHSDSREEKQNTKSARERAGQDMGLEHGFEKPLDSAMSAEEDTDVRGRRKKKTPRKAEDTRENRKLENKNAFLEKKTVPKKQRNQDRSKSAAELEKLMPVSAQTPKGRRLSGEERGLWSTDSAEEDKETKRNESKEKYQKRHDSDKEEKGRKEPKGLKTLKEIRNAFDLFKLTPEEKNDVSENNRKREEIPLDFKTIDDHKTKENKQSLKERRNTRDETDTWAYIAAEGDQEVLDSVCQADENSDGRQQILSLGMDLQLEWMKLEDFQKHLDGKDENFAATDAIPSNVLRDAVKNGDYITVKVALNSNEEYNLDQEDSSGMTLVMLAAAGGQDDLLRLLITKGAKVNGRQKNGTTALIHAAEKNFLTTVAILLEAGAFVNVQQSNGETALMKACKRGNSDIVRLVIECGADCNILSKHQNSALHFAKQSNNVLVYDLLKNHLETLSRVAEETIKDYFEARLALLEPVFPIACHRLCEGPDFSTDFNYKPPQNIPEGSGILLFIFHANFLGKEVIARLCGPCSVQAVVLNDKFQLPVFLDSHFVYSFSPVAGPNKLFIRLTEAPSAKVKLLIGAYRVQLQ
Tumor susceptibility gene 101 protein (Homo sapiens), sequence (Q99816 whole entry, looked up, the tested form may be a part): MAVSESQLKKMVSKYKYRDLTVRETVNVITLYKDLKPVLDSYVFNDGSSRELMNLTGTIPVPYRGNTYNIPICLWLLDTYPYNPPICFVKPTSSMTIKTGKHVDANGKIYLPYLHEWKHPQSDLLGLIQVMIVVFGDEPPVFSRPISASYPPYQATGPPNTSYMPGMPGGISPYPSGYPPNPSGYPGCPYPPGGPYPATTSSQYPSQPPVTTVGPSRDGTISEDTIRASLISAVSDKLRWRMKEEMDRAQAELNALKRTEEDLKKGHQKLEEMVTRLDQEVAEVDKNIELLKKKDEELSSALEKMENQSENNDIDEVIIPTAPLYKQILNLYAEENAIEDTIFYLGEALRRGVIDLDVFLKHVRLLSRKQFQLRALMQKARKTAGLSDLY
D(1A) dopamine receptor (Homo sapiens), sequence (P21728 whole entry, looked up): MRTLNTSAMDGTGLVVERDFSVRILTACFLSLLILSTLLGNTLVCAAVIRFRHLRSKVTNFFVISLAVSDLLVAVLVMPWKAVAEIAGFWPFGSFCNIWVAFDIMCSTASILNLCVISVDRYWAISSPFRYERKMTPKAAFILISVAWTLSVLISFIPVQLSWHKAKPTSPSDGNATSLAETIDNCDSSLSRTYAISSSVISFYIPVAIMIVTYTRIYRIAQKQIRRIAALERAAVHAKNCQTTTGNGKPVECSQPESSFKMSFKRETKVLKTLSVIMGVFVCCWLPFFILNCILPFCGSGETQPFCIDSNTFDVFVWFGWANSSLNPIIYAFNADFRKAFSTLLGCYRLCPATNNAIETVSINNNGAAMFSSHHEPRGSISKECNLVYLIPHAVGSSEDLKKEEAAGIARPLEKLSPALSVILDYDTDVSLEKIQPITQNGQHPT
Thyrotropin receptor (Homo sapiens), sequence (P16473 whole entry, looked up): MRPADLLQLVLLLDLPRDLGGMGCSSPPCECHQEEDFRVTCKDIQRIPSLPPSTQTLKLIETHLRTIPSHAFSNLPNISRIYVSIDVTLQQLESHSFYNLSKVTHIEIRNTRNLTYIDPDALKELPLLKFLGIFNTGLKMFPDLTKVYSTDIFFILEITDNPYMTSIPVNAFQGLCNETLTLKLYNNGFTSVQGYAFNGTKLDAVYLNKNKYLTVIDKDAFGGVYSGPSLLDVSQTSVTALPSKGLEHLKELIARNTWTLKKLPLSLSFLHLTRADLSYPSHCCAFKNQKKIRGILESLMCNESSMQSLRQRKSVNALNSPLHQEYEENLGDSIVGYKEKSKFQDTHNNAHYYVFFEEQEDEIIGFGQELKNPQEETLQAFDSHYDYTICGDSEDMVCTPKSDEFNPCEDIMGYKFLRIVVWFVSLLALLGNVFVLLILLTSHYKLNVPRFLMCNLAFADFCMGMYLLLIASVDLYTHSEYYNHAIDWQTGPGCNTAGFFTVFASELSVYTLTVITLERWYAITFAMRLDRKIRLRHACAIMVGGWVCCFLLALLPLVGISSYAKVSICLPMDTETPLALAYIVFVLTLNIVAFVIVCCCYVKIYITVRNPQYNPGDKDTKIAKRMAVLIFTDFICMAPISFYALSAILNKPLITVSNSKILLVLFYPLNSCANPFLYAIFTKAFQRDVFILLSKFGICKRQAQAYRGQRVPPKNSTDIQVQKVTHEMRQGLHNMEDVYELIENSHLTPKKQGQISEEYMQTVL
ATP-dependent 6-phosphofructokinase (Trypanosoma brucei brucei), sequence (O15648 whole entry, looked up): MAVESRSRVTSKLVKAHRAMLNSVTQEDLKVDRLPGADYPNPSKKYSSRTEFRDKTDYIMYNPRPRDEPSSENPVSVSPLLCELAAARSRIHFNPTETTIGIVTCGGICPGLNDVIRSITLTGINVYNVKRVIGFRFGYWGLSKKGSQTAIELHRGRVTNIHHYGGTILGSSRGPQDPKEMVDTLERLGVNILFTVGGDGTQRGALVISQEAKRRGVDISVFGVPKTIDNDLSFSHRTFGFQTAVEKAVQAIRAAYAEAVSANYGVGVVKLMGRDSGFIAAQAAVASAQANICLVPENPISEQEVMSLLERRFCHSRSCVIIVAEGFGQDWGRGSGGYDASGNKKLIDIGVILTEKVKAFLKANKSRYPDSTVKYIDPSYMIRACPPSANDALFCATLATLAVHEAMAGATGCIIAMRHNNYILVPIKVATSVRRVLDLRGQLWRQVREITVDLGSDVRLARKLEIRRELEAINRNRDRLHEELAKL
Beta-2 adrenergic receptor (Homo sapiens), sequence (P07550 whole entry, looked up): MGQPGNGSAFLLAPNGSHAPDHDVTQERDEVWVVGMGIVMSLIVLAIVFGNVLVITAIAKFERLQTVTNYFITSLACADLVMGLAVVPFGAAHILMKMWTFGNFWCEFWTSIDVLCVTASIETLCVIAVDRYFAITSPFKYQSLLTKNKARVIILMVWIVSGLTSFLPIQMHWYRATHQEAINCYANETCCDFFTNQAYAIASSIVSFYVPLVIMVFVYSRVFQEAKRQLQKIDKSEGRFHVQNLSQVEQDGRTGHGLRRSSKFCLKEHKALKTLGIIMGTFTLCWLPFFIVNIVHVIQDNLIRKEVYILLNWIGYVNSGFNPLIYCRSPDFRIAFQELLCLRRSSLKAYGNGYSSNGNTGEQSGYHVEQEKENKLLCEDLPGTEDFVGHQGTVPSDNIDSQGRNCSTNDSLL
Transient receptor potential cation channel subfamily V member 1 (Homo sapiens), sequence (Q8NER1 whole entry, looked up): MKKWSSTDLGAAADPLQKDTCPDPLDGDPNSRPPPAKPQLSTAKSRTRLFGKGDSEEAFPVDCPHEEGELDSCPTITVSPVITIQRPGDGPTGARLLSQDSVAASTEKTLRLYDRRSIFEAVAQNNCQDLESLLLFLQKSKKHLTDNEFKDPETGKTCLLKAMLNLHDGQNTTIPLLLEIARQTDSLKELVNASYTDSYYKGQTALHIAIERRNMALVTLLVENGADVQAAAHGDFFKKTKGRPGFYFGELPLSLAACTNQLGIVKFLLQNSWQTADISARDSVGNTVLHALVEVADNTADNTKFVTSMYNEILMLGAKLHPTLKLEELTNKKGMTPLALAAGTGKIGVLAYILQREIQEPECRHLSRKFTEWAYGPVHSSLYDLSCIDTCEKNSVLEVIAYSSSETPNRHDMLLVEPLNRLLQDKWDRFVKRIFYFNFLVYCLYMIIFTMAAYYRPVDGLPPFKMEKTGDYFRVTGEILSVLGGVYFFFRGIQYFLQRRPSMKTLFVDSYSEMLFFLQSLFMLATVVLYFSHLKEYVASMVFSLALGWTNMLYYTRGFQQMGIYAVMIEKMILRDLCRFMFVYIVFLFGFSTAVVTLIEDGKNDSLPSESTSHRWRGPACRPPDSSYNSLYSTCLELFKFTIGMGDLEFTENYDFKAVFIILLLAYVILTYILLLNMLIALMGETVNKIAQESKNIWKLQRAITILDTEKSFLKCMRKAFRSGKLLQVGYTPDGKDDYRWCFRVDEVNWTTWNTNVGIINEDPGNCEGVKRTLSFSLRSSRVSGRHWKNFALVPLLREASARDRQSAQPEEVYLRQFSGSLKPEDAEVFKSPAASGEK

O=Nc1c(-c2c(O)[nH]c3ccccc23)[nH]c2ccccc12
active: [1] 1.58 µM | [2] 2.24 µM | [3] 0.398 µM | [4] 0.501 µM | [17] 6.31 µM and 7.52 µM
inactive: all other assays above
